In PubChem BioAssay (NCI):
This is part of a sample that, as a whole, favours compounds with a hit. Of some 79,000 tested, about 15% had one in any assay. Active and inactive are the calls of the source. Cut-off read from the data, not from the text of the source: active = growth inhibition above about 70%; inactive = the rest.

Key:
[1] = NCI Yeast Anticancer Drug Screen. Data for the rad50 strain (AID 155);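 note: 0% = growth of vehicle-only cultures of the same strain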; conditions: S. cerevisiae rad50 strain growth inhibition; at 50.0 µM; hits give high values
In short: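 Growth of the mutant yeast was measured after compound exposure and referenced to vehicle-treated cultures.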

[2] = NCI Yeast Anticancer Drug Screen. Data for the mec2-1 strain (AID 157); conditions: S. cerevisiae mec2-1 strain, at 50.0 µM, hits give high values
In short: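 Growth inhibition is read against vehicle-treated controls after compound exposure of the mec2-1 yeast strain, which is defective in DNA damage repair or cell cycle control.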

[3] = NCI Yeast Anticancer Drug Screen. Data for the cln2 rad14 strain (AID 165);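 note: 0% = growth equal to vehicle treated cultures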; conditions: S. cerevisiae cln2 rad14 strain, at 50.0 µM, hits give high values
In short: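 Growth inhibition, relative to vehicle-treated controls, is the read-out. The test organism is a yeast strain with defined genetic alterations, cln2 rad14.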

[4] = NCI Yeast Anticancer Drug Screen. Data for the bub3 strain (AID 167); conditions: S. cerevisiae bub3 mutant strain, at 50.0 µM, hits give high values
In short: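 Whole-cell yeast assay. The mutant strain was incubated with compounds, and growth inhibition was determined by comparison with vehicle-treated cells.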

[5] = NCI Yeast Anticancer Drug Screen. Data for the mlh1 rad18 strain (AID 175); conditions: S. cerevisiae mlh1 rad18 strain growth inhibition; at 50.0 µM; hits give high values
In short: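 Cells of a genetically altered yeast strain, deficient in DNA damage repair, were treated with compound. Their growth was then compared with that of vehicle-treated cultures to give inhibition.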

[6] = NCI Yeast Anticancer Drug Screen. Data for the sgs1 mgt1 strain (AID 161);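 note: 0% = growth of cultures given vehicle only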; conditions: S. cerevisiae sgs1 mgt1 strain, at 50.0 µM, hits give high values
In short: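 This yeast growth screen uses a strain with defined DNA-repair lesions; compound-treated growth is compared with vehicle-treated growth.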

Compound | growth inhibition [1] | growth inhibition [2] | growth inhibition [3] | growth inhibition [4] | growth inhibition [5] | growth inhibition [6]
COC(CC(=O)O)CC(C)CC(C)(C)C (stereo not given) | 48.5% (inactive) | 15.8% (inactive) | 18.9% (inactive) | 24.9% (inactive) | 40.1% (inactive) | 
NCC(=O)Nc1ccc(C(=O)O)cc1 | 28.8% (inactive) | 17.1% (inactive) | 4.6% (inactive) | 4.05% (inactive) | 9.1% (inactive) | 
c1cc(C[S+]2CCCC2)ccc1C[S+]1CCCC1 | -17.9% (inactive) | -30.9% (inactive) | -21.1% (inactive) | -12.4% (inactive) | -22.3% (inactive) | 
CC(C)(C)OC(=O)NC(Cc1ccccc1)C(=O)N[C@H]1c2ccsc2/C(=N/O)[C@H]1O (stereo not given in full) | -9.2% (inactive) | -6.95% (inactive) | 9.15% (inactive) | -4.85% (inactive) | 29.9% (inactive) | 
O=C(Cc1ccccc1)N/N=C(/c1nc2ccc([N+](=O)[O-])cc2[nH]c1=O)C(O)c1ccco1 (stereo not given) | -0.95% (inactive) | -9.75% (inactive) | -79.2% (inactive) | -6.25% (inactive) | -2.8% (inactive) | 
CCC(=O)/C=C/c1cc(OC)c(OC)c(OC)c1 | 7.15% (inactive) | -24.9% (inactive) | -36.9% (inactive) | -9.1% (inactive) | 2.4% (inactive) | 
CC1(C(Cl)Cl)C=CC(=O)c2ccccc21 (stereo not given) | 37% (inactive) | 35.6% (inactive) | 15.3% (inactive) | 12.3% (inactive) | 4.9% (inactive) | 
N#CN1CC[C@@H]2CC3(CCC2C1)OCCO3 (stereo not given in full) | 17.6% (inactive) | 4.3% (inactive) | -4.45% (inactive) | -18.4% (inactive) | 1.5% (inactive) | 
C=CCC(CC=C)(C(=O)Nc1ccc2nc(C)cc(N)c2c1)C(=O)Nc1ccc2nc(C)cc(N)c2c1 | 2.05% (inactive) | 24.7% (inactive) | 20.1% (inactive) | 12.4% (inactive) | -10.1% (inactive) | 
C#CCI | 20.9% (inactive) | 6.5% (inactive) | 33.9% (inactive) | 7.35% (inactive) | 17.5% (inactive) | 
CC(C)Oc1c(O)c2c3c(oc(=O)n3C=CC2c2ccccc2)c1OC(C)C (stereo not given) | 86.8% (active) | 86.9% (active) | 86.6% (active) | 85.5% (active) | 82.3% (active) | 
COc1ccc(C=Nc2ccc(O)cc2)cc1 | 5.45% (inactive) | -2.3% (inactive) | 34.1% (inactive) | -22.6% (inactive) | -13.9% (inactive) | 
COC(=O)C(=O)C(C(=O)C=C(C)C)C(=O)C(=O)Nc1cc(C(F)(F)F)ccc1Cl (stereo not given) | -3% (inactive) | -1.4% (inactive) | -57.1% (inactive) | 1.15% (inactive) | -10.8% (inactive) | 
COc1cc(OC)c(OC)cc1/C=N/N=C(\N)NO | -12.3% (inactive) | 0.5% (inactive) | 3.05% (inactive) | -13.1% (inactive) | -10.4% (inactive) | 
CC(=O)N(CN1C(=O)CCC1C(=O)O)c1ccccc1 (stereo not given) | 20.1% (inactive) | -0.55% (inactive) | 1.55% (inactive) | 0.7% (inactive) | -31.3% (inactive) | 
CCCSc1nc2c(c(=O)n(C)c(=O)n2C)n1C | 7.85% (inactive) | 15.2% (inactive) | -9.3% (inactive) | 9.15% (inactive) | 6.5% (inactive) | 
O=[N+]([O-])c1ccc(/C(CBr)=N/N2CCCCCC2)cc1 | -1.05% (inactive) | -16.9% (inactive) | 7.9% (inactive) | -15.8% (inactive) | -4.55% (inactive) | 
Cc1ccc(C(N)=Nc2ccccc2)cc1 | 0.65% (inactive) | 0% (inactive) | -2.85% (inactive) | 3.3% (inactive) | 23.4% (inactive) | 
CCC1c2c(cc(=O)[nH]c2O)C(=O)N1C (stereo not given) | 9.5% (inactive) | -4.75% (inactive) | -9.15% (inactive) | -0.8% (inactive) | 0.55% (inactive) | 

Compound | growth inhibition [1] | growth inhibition [2] | growth inhibition [3] | growth inhibition [4] | growth inhibition [5] | growth inhibition [6]
Cc1cccc(C2ON=C(c3ccccc3)N2C23CC4CC(CC(C4)C2)C3)c1 (stereo not given) | -20.8% (inactive) | -0.35% (inactive) | -2.45% (inactive) | 0.75% (inactive) | -33.5% (inactive) | 
N#CCC(=O)N/N=C1/C(=O)N(c2cc(Cl)ccc2Cl)C(=O)C(=O)C1c1nc2ccccc2s1 (stereo not given) | 42.8% (inactive) | 27.8% (inactive) | 19.9% (inactive) | -0.5% (inactive) | 51% (inactive) | 
CCOC(=O)Cc1ccc2c(c1)sc1nc(-c3ccc(OC)cc3)cn12 | 38.8% (inactive) | 19.5% (inactive) | 32.3% (inactive) | 31.1% (inactive) | 18.6% (inactive) | 
CC1CCc2c(O)ccc(O)c21 (stereo not given) | 5.7% (inactive) | 5.4% (inactive) | -15.2% (inactive) | -5% (inactive) | 8.1% (inactive) | 
Cc1ccc(S(=O)(=O)OCC(c2ccccc2)C(F)(F)F)cc1 (stereo not given) | -3.25% (inactive) | -14.2% (inactive) | -23.7% (inactive) | 18.6% (inactive) | -1% (inactive) | 
COCN(COC)c1nc(CCC(Br)(Br)Br)nc(N(COC)COC)n1 | 36.5% (inactive) | 11.5% (inactive) | 37% (inactive) | -2.85% (inactive) | 31% (inactive) | 
OCCCNc1ncnc2[nH]ncc12 | 7.7% (inactive) | 16.1% (inactive) | 59% (inactive) | -4.9% (inactive) | 13.4% (inactive) | 
Nc1ccccc1N1C(=O)C(Cl)=C(Cl)C1=O | 39.5% (inactive) | 5.4% (inactive) | 14.2% (inactive) | 3% (inactive) | 44% (inactive) | 
CC(C)C(=O)NCc1ccccc1Sc1ccccc1CNC(=O)C(C)C | -13.8% (inactive) | 6.1% (inactive) | -10% (inactive) | 1.4% (inactive) | -0.7% (inactive) | 
O=C(NC(=S)c1ccccc1)Nc1ccccc1 | 2.1% (inactive) | 37.5% (inactive) | -8.85% (inactive) | 24.4% (inactive) | 18.9% (inactive) | 
CC(=O)Nc1ccc(S(=O)(=O)NCCC(=O)O)cc1 | -9.7% (inactive) | -16.6% (inactive) | 4.3% (inactive) | 4.45% (inactive) | 21.8% (inactive) | 
CCC(=O)Nc1ncnc2ncn(C(=O)CC)c12 | -8.7% (inactive) | -48.2% (inactive) | -23.6% (inactive) | -45.1% (inactive) | 9.65% (inactive) | 
C=CNC(=S)n1nc(-c2ccccc2NC(=O)C(F)(F)F)c(=O)n(C(=S)NC=C)c1=S | 31.4% (inactive) | 38.5% (inactive) | -0.55% (inactive) | -9.1% (inactive) | 24.9% (inactive) | 
CCc1cc(-c2ccc(OC)cc2)c(C#N)c(=S)n1C1OC(CO)C(O)C(O)C1O (stereo not given) | 4.9% (inactive) | -3.5% (inactive) | 0.7% (inactive) | 3.35% (inactive) | 7.7% (inactive) | 
CC1CNC(=O)C(=O)N1 (stereo not given) | -14.7% (inactive) | -1.8% (inactive) | -13.4% (inactive) | -10.9% (inactive) | -8.05% (inactive) | 
O=C(C[N+]12CC=C(CO)C1C(O)CC2)c1ccc(Br)cc1 (stereo not given) | 5.55% (inactive) | -6.25% (inactive) | -24.4% (inactive) | 3.35% (inactive) | -4% (inactive) | 
CN1c2ccccc2N(C)C2C1N(C)c1ccccc1N2C (stereo not given) | -38.9% (inactive) | -28.4% (inactive) | -1.8% (inactive) | -19.9% (inactive) | -36.1% (inactive) | 
Cc1ccc(S(=O)(=O)Nc2ccc3nc(C)oc3c2)cc1 | 26.4% (inactive) |  | 14.7% (inactive) | 45% (inactive) | 17% (inactive) | 44.1% (inactive)
C#C/C=C/CC(OC(C)=O)C1C/C=C\CC(Br)C(CC)O1 (stereo not given) | 31.1% (inactive) |  | 36.1% (inactive) | 49% (inactive) | 45.3% (inactive) | 46% (inactive)
